The list is not random: actives were taken first. Their share in the collection is about 3.4%.
TEAD-YAP block: TEAD-YAP interaction inhibition, primary screen, TEAD-YAP interaction inhibitor project, luminescence, HEK-TIYL cells | TEAD-Gal4/YAP UAS-luciferase luminescence | inhibition, % at 9.12 µM | 640,000 tested, 1.4% active | AID 1259422, 2018; in the data active = inhibition above about 32%;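 also: 0% = median of test compound wells and 100% = reference inhibitor wells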
FBW7 activator: FBW7 E3 ligase activators, primary screen, biochemical, AlphaScreen, human | 650,000 tested, 0.13% active | AID 1259310, 2017 | F-box/WD repeat-containing protein 7 (Homo sapiens), Q969H0 | normalized activity (activation), % at 26.1 µM | AlphaScreen FBW7–phospho-cyclin E peptide binding, activator screen; in the data active = normalized activity above about 1.9%;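 also: purified mutant Fbw7 with reduced substrate affinity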
Target sequence (Q969H0 whole entry, looked up): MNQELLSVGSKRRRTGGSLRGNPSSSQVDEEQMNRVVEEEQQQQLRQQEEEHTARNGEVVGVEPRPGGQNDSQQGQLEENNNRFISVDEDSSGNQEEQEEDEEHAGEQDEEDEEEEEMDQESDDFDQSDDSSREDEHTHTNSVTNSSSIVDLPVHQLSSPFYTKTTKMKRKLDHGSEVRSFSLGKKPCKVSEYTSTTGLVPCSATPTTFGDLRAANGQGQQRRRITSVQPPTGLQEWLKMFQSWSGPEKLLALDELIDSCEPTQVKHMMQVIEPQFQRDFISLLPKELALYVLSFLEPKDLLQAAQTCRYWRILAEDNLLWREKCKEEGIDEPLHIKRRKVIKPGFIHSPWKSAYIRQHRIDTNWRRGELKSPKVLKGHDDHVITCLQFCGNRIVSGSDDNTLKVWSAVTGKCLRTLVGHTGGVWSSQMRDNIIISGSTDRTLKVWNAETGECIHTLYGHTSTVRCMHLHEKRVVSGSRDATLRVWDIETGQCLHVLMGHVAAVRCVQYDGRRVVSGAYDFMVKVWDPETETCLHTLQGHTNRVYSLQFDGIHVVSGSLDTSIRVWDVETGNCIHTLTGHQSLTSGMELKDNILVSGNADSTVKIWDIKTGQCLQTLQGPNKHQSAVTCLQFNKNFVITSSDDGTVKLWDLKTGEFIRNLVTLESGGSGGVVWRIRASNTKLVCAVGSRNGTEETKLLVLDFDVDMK
GPR151 activ: activators of human GPR151, primary screen, cell-based, PathHunter beta-arrestin, luminescence; 650,000 tested, 1% active; AID 1508602, 2020; activation, % at 11.2 µM; PathHunter beta-arrestin GPR151 cells; G-protein coupled receptor 151 (Homo sapiens), Q8TDV0; in the data active = activation above about 4.9%;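 also: 0% = median of compound wells and 100% = cells with positive control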
MITF inh: MITF inhibitors, primary screen, biochemical, AlphaScreen, human; inhibition, % at 2.6 µM; AlphaScreen MITF homodimerization, bead proximity signal; 650,000 tested, 0.91% active; Microphthalmia-associated transcription factor (Homo sapiens), O75030; in the data active = inhibition above about 50%;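 also: 0% = vehicle wells with protein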
GPR151 conf act: GPR151 activators, triplicate retest, confirmation, cell-based, PathHunter beta-arrestin, luminescence. shares compounds with GPR151 activ. GPR151 PathHunter beta-arrestin cells, 90 min; % of EA-reagent control over plate median. activation, % at 11.2 µM. 6,700 tested, under 10 active;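 active = mean percent activation across replicates above the confirmation screen cutoff of 4.91%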
GPR119 counter: GPR119 activators in beta-arrestin cells, counter-screen for GPR151 activator project, cell-based, PathHunter beta-arrestin, luminescence, triplicate; 6,700 tested, 0.3% active; 90 min; 0 = compound-well median, 100 = enzyme-acceptor control; shares compounds with GPR151 activ; activation, % at 11.2 µM;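 active = mean percent activation in the counterscreen above 29.09%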;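 also: counterscreen on off-target GPR119 to flag nonselective hits from the GPR151 activator screen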
Active calls of the source: *; . = not tested or not shown.

SMILES	TEAD-YAP block	FBW7 activator	GPR151 activ	MITF inh	GPR151 conf act	GPR119 counter
CCN(CC)CCCN1C(=O)C(C)SC1c1ccccc1[N+](=O)[O-] (configuration not stated)	4	0	13*	9	1	9
Cc1ccc(-c2c(N3CCCCC3)c(=O)c2=O)cc1	0	0	6.8*	-3	0	-11
COc1ccc(OC)c(N2C(=O)C3CC(C)=C(C)CC3C2=O)c1 (configuration not stated)	-1	0	-1	5	.	.
CCN(CC)C(=O)C1CCCN(c2nc(Nc3cc(OC)c(OC)c(OC)c3)c3ncn(C4CCCCC4)c3n2)C1 (configuration not stated)	-13	0	12*	17	-1	-12
O=c1c2ccccc2nc(SCc2ccncc2)n1CC1CCCO1 (configuration not stated)	5	0	6.2*	-2	1	16
c1ccc(CNc2cc(Nc3ccncc3)ncn2)cc1	-1	0	5.4*	-5	0	1
Cc1c(Br)c(C(F)(F)F)nn1CC(=O)Nc1cccc(O)c1	-1	0	10.0*	-12	1	10
CCOc1ccc(NC(=O)C2CC(=O)N(CC)C(=Nc3ccc(C)c(C)c3)S2)cc1 (configuration not stated)	12	0	0	-3	.	.
CC(Oc1ccccc1)C(=O)Nc1ccccc1O (configuration not stated)	-8	0	5.3*	12	0	10
CCOC(=O)c1ccc(NC(=O)CCN2C(=O)c3cccc([N+](=O)[O-])c3C2=O)cc1	3	1	-1	-5	.	.
C/C(CCCO)=N\Nc1ccc([N+](=O)[O-])cc1[N+](=O)[O-]	1	0	-1	9	.	.
O=C(Nc1c[nH]c(=O)[nH]c1=O)c1ccc(N2C(=O)C3C4C=CC(C4)C3C2=O)cc1 (configuration not stated)	4	0	6.7*	15	0	6
COc1cc(C(=O)NCc2cc(-c3ccccc3)on2)cc(OC)c1OC	-2	0	6.2*	0	-1	-17
O=C(NCc1ccc(Cl)cc1Cl)Nc1ccccc1	-45	1	-1	14	.	.
CN(C)c1ncc(CN2CCCC(N(C)CCc3ccccc3)C2)s1 (configuration not stated)	0	0	-2	6	.	.
CC(Oc1ccccc1)C(=O)Nc1ccccc1Br (configuration not stated)	-6	0	0	-13	.	.
Cc1cc(=O)oc2cc(OCC(=O)OCC(=O)NC(=O)NCc3ccccc3)ccc12	-4	0	0	0	.	.
Cc1ccccc1NCC(=O)N/N=C\c1cc(Br)cc(Cl)c1O	22	0	9.2*	10	-1	-8
Cn1ccnc1CN1CCC(Oc2ccc(C(=O)NCc3ccncc3)cc2)CC1	6	0	5.2*	-8	0	1
CCC(C)NC(=O)CN(c1cccc(C(F)(F)F)c1)S(=O)(=O)c1ccccc1 (configuration not stated)	6	0	10.0*	-10	0	3
COc1cc(Nc2nc(SCC(=O)c3ccccc3)nc3ccccc23)cc(OC)c1	4	0	6.9*	-3	1	16
Cc1c(-c2ccc(F)cc2)[n+](=O)c2c(n1[O-])CCCC2	11	0	0	5	.	.
C=CSc1sc(Cl)c(N2CCC3(CC2)OCCO3)c1[N+](=O)[O-]	-3	0	5.2*	2	0	-2
O=C(NCc1cccnc1)c1c(NC(=O)C2COc3ccccc3O2)sc2c1CCCC2 (configuration not stated)	-2	0	1	2	.	.
COc1cc(Nc2nc(SCC(=O)c3ccc(Br)cc3)nc3ccccc23)cc(OC)c1	0	0	0	-5	.	.
SMILES	TEAD-YAP block	FBW7 activator	GPR151 activ	MITF inh	GPR151 conf act	GPR119 counter
O=C1N(c2ccc(Cl)cc2)C2CS(=O)(=O)CC2N1c1cccc(Cl)c1 (configuration not stated)	1	1	-1	17	.	.
CN(C(=O)CSc1nnc(-c2ccc([N+](=O)[O-])cc2)n1C)c1ccccc1	14	0	-1	1	.	.
COc1ccc(O)c(/C=N/NC(=O)CCC(=O)Nc2cccc(C)c2)c1	23	0	8.7*	30	0	6
Cc1ccc2oc(C(=O)NCCc3ccc(S(N)(=O)=O)cc3)c(C)c2c1	9	1	-2	14	.	.
Cc1ccccc1-n1c2nc(=O)[nH]c(=O)c-2cc2c(Cl)cccc21	8	0	8.3*	-4	1	7
CCCn1c(C)cc(=O)c2cc([N+](=O)[O-])ccc21	1	0	11*	15	0	-6
COc1cc(Nc2ncc(C(=O)NCc3ccccc3)s2)cc(OC)c1OC	-21	0	6.1*	9	0	3
CCOC(=O)COc1cc(C)cc2oc(=O)cc(-c3ccccc3)c12	7	0	5.2*	15	-1	-13
Cc1nnc(SCC(=O)N2CCCCC2)n(N)c1=O	5	0	-1	10	.	.
CC1(C)C(=O)NC2CCCCC2N1C(=O)CCl (configuration not stated)	9	1	5.3*	10	0	-2
Nc1nc(NCc2cccc(C(F)(F)F)c2)cc(Nc2ccncc2)n1	9	0	4.9*	-12	0	-1
O=C(NCCc1nc(-c2ccccc2)cs1)c1ccccc1	8	0	0	-11	.	.
O=C(O)c1ccccc1Nc1nc(N2CCOCC2)nc(N2CCOCC2)n1	-41	0	9.0*	-3	-1	-13
Cc1ccc(CSc2nc3ccccc3c(=O)n2CC2CCCO2)cc1 (configuration not stated)	-8	0	-1	-8	.	.
CCCCCc1ccc(OC(=O)c2cccc(C(=O)Oc3ccc(CCCCC)cc3)n2)cc1	3	0	2	14	.	.
CC(=O)c1cccc(NC(=O)Cn2nc(C(F)(F)F)c(Cl)c2C)c1	2	0	1	18	.	.
Cc1ccc(Nc2nnc(SCC(=O)Nc3ccccc3C#N)s2)cc1C	-9	0	-1	-5	.	.
C[C@]12CCC(=O)C=C1CCC1C2[C@@H](O)C[C@@]2(C)C1CC[C@]2(O)C(=O)CO (some centres not stated)	-3	0	1	20	.	.
O=C(CSc1ccc(-c2ccccn2)nn1)Nc1ccccc1Cl	-8	-2	-3	38	.	.
COc1ccccc1NC(=O)CSc1nc2ccccc2c(=O)n1Cc1ccc2c(c1)OCO2	7	0	-1	-7	.	.

Screens as filed in PubChem.
